Source: PubChem BioAssay

experiment: blockers of RIG-like receptor reporter activation – cell-based, Sendai virus stimulus, luciferase, 10K MLSCN set, TLR/RLR signaling modifier project, primary screen (AID 602276); settings: HEK293 RL24 IRF3 luciferase reporter, at 10 µM, active compounds read high;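 active = inhibition at or above 50% at 10 µM; inactive = inhibition below 50%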;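 note: firefly luciferase from ISG56 promoter only with Renilla not read in this screen; 0% = Sendai virus plus DMSO and 100% = medium plus DMSO without virus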

inhibition, inactive:
O=C(Nc1cccc(F)c1)C1C2C=CC3(CN(CCCN4CCOCC4)C(=O)C13)O2 (stereo not drawn) -14.3%
CCOc1ccc2nc(SCC(=O)N3CCCCCC3)c(C#N)cc2c1 -1.31%
CCOC(=O)N(C)c1ccc(C(O)(C(F)(F)F)C(F)(F)F)cc1 -1.35%
CCOC(=O)c1sc(NC(=O)CSc2nnc3c4ccccc4n(CC)c3n2)nc1C -6.56%
COc1cc(CN(C)CC(=O)c2[nH]c(C)c(C(C)=O)c2C)ccc1OC(F)F -17.1%
CCCCn1c(SCC(=O)N2CC(=O)Nc3ccccc32)nnc1-c1ccoc1C 13.2%
CCOC(=O)c1ccc(N=c2sc(C(=O)OC)cc(=O)n2Cc2ccco2)cc1 -17.5%
CCOC(=O)CN(C(=O)CSc1nnc(-c2ccncc2)n1CCCN(C)C)c1ccccc1 14.2%
CCOC(=O)N1CCN(c2c(NCCN(C)Cc3ccccc3)c(=O)c2=O)CC1 1.64%
Clc1cccc(N2CCN(Cc3nc(-c4ccccc4)no3)CC2)c1 2.81%
COc1ccccc1CN1CC(C(=O)NCc2cccnc2)CC1=O (stereo not drawn) 7.79%
COc1cccc(C2C(C(N)=O)=C(C)Nc3nc(-c4ccccc4Cl)nn32)c1 (stereo not drawn) 12.6%
CCOc1cccc(C(=O)N(Cc2ccco2)C2CCS(=O)(=O)C2)c1 (stereo not drawn) 11.5%
CCOC(=O)N1CCC(NC(=O)c2cc(C(=O)NC3CCCC3)ccc2CO)CC1 11.2%
COc1ccc(Br)cc1CNC(=O)C1CCCN(S(C)(=O)=O)C1 (stereo not drawn) 5.73%
Cc1nc2c(C(=O)O)cnn2c(C)c1Cc1ccccc1F -2.88%
O=c1[nH]c(N2CCCCC2)nc2c1CCCC2 17%
CC(C)(C)NC(=O)C(c1ccco1)N(C(=O)Cn1nnc(-c2ccc(F)cc2)n1)c1ccccc1F (stereo not drawn) 10.9%
O=C(Nc1ccccc1N1CCOCC1)c1ccc2ccccc2n1 -13.5%
Nc1nc2n(n1)C(c1cccc(Br)c1)CC(c1ccccc1)N2 (stereo not drawn) 13.2%
CCN(C(=O)c1cc(Cl)ccc1OC)c1ccccc1 14.3%
CC(C)[C@H](NC(=O)OC(C)(C)C)c1nnc(SCc2cccc(F)c2)o1 9.92%
CC(=O)NS(=O)(=O)c1ccc(NC(=O)c2ccccc2F)cc1 6.18%
